Screening data as filed in PubChem BioAssay.
Compounds with a hit are over-represented: about 4.1% of the library has one in this group of screens.
hgDAF12 agonist: activates the H. glycines DAF-12 receptor ligand-binding domain | HEK293 GAL4-hgDAF12 UAS-luciferase reporter, agonist luminescence; normalized to butyrate control | hit rate 1.8% among 370,000 | activation, % at 6.8 µM;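 active means activation above a cutoff set at the mean of all screened compounds plus 3 SD, cut at about 10% in these data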
ssDAF-12 act: activators of S. stercoralis DAF-12 nuclear receptor. AID 652126. activation, % at 6.8 µM. HEK293 ssDAF-12/GRIP1 lit1-tk-luc reporter, luminescence; % of 3 µM dafachronic acid response. hit rate 1% among 370,000;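 active means activation above the mean over all tested compounds plus 3 SD, cut at about 0.9% in these data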
hcDAF-12 act: activators of H. contortus DAF-12 nuclear receptor; activation, % at 6.8 µM; AID 652067; hit rate 1.4% among 370,000; HEK293 hcDAF-12 lit1-tk-luc reporter, luminescence; 0% DMSO, 100% Δ7-dafachronic acid;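 active means activation above the mean of all tested compounds plus 3 SD, cut at about 5.5% in these data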
DAX1 inh-1: inhibitors of human orphan nuclear receptor DAX1 (NR0B1) | P51843 | HEK293 Gal4-DAX1 luciferase reporter, luminescence | inhibition, % at 6.75 µM | hit rate 0.99% among 340,000;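 active means inhibition above the mean over all tested compounds plus 3 SD, cut at about 4.2% in these data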;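 further: inhibition shows as a rise in luminescence from relieved DAX1 repression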
Target sequence (P51843 207-470 limits assumed): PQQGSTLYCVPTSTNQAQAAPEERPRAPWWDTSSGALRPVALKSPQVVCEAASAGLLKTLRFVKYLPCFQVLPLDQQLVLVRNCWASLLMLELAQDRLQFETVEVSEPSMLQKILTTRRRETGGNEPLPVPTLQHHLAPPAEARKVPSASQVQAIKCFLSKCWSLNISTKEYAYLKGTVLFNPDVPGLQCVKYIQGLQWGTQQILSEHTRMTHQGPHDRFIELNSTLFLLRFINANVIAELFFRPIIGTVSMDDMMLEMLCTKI
DAX1 inh-2: DAX1 (NR0B1) inhibition, primary screen; inhibition, % at 6.8 µM; HEK293T StAR-luciferase reporter, SF-1/DAX-1 repression relief; hit rate 1.1% among 370,000;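 active means inhibition above the mean over all tested compounds plus 3 SD, cut at about 3.6% in these data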;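 further: higher inhibition means more luminescence from relief of DAX-1 repression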
LXRb hcDAF ctr: counter-screen for hcDAF-12 agonists: agonists of human LXR-beta | shares compounds with hcDAF-12 act | HEK293 Gal4-LXR tk-luc reporter, luminescence, 24 h; normalized: DMSO 0%, positive control 100% | activation, % at 6.8 µM | 3,400 tested, under 10 active | AID 743027;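 active means mean percent activation of the reporter above a cutoff set as the average over tested compounds plus their standard deviation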
Target sequence (P55055 whole entry, looked up, the tested form may be a part): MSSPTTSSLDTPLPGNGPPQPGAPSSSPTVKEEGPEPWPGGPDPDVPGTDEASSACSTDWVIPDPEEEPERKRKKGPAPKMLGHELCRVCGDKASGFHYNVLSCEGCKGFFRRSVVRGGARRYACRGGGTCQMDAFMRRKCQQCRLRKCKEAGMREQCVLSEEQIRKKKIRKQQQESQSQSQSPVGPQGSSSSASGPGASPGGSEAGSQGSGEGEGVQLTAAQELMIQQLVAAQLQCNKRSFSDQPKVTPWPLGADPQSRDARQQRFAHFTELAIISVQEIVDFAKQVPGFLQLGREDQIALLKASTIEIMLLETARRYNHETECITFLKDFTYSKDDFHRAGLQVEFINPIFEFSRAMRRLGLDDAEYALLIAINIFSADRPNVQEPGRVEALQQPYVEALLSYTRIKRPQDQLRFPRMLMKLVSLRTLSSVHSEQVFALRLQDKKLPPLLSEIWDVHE
hcDAF12 ag: hcDAF-12 agonism, confirmation assay; activation, % at 6.8 µM; hit rate 61% among 3,400; HEK293 hcDAF-12 lit1-tk-luc reporter, luminescence; % of Δ7-dafachronic acid response; shares compounds with hcDAF-12 act; AID 743032;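 active means mean activation across triplicate tests above the threshold derived from the earlier primary screen, cut at about 5.5% in these data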
hgDAF12 ag: confirmation of H. glycines DAF-12 agonists; shares compounds with hgDAF12 agonist; HEK293 GAL4-hgDAF12 luciferase reporter, agonist mode; percent of butyrate response; activation, % at 6.8 µM; hit rate 80% among 3,300; AID 743050;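 active means mean activation over triplicate wells above the hit cutoff derived from the earlier primary screen, cut at about 11% in these data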
LXRb DAF12 ctr: activates human LXR-beta, counter-screen for DAF-12 agonists. 3,300 tested, under 10 active. HEK293 Gal4-LXR luciferase reporter, 24 h. shares compounds with hgDAF12 agonist. AID 743051. activation, % at 6.8 µM;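 active means mean activation of the triplicate above a set limit carried over from the primary screen, none filed active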
Each line names hits and unclear results; the compound was inactive in the other large screens (follow-up assays come after a bar, where shown).

CCCCc1nc2cc(C(=O)NCc3ccccn3)ccc2o1	none
C/C(=N\NC(=O)c1ccc(C)cc1)c1c(C)[nH]n(-c2ccccc2)c1=O	none
C=CCN(CC#Cc1ccccc1)Cc1ccc(OC)cc1OC	none (no result: DAX1 inh-1)
CCn1cc(CNC(=O)c2ccc3nc(Cc4ccccc4F)oc3c2)cn1	none
COC(=O)CSc1nc2cc(OC)ccc2cc1C#N	hgDAF12 agonist 15, hcDAF-12 act 8.2, DAX1 inh-1 4.3, DAX1 inh-2 3.8 | LXRb hcDAF ctr inactive | hcDAF12 ag 7.8 | hgDAF12 ag 23 | LXRb DAF12 ctr inactive
Cc1ccccc1S(=O)(=O)Nc1nc2ccccc2nc1Cl	none
CN1CCN(C(=O)C2Cc3c(-c4cccc(F)c4)ccnc3O2)CC1 (configuration not stated)	none (no result: DAX1 inh-1)
CCOC(=O)/C(=N\Nc1ncnc2ccccc12)c1ccc(C)cc1	hgDAF12 agonist 20.7, ssDAF-12 act 2.5, hcDAF-12 act 18.5 | LXRb hcDAF ctr inactive | hcDAF12 ag 18.9 | hgDAF12 ag 19.7 | LXRb DAF12 ctr inactive
Fc1ccc(NC(=S)Nc2cccc(Cl)c2)cc1	none
Clc1ccc(-c2cn3cc(Cl)ccc3n2)cc1	hgDAF12 agonist 14.1, ssDAF-12 act 3.2, hcDAF-12 act 19.7 | LXRb hcDAF ctr inactive | hcDAF12 ag 17.9 | hgDAF12 ag 21.6 | LXRb DAF12 ctr inactive
Fc1ccc(-n2nnc(-c3cccnc3Cl)n2)cc1	hgDAF12 agonist 16.8, hcDAF-12 act 7.2, DAX1 inh-1 4.4 | LXRb hcDAF ctr inactive | hcDAF12 ag inactive | hgDAF12 ag 17.3 | LXRb DAF12 ctr inactive
N#CC(=C1CCCC1)c1nc(-c2ccccc2)cs1	hgDAF12 agonist 17.4, ssDAF-12 act 1.7, hcDAF-12 act 7.5, DAX1 inh-1 5.2 | LXRb hcDAF ctr inactive | hcDAF12 ag 6.0 | hgDAF12 ag 21.1 | LXRb DAF12 ctr inactive
Cc1ccc(NC(=S)c2nc3ccccc3[nH]2)cc1	hgDAF12 agonist 14, ssDAF-12 act 1.0, hcDAF-12 act 6.5 | hgDAF12 ag 17 | LXRb DAF12 ctr inactive
N#Cc1cccc(CNCC(=O)N2CCC3(CC2)OCCO3)c1	none (no result: DAX1 inh-1)
O=C(NCc1ccccc1)C1COc2ccccc2O1 (configuration not stated)	none
Cc1nc(N)sc1C(=O)N/N=C/c1ccccc1[N+](=O)[O-]	hgDAF12 agonist 14 (no result: DAX1 inh-1) | hgDAF12 ag inactive | LXRb DAF12 ctr inactive
CCCCc1c(-c2ccccc2OC)ncn1Cc1ccccc1Cl	none (no result: DAX1 inh-1)
O=C(O)c1ccccc1C(=O)Nc1ccccc1NC(=O)c1ccccc1C(=O)O	hgDAF12 agonist 15.4, hcDAF-12 act 7.0 (no result: DAX1 inh-1) | LXRb hcDAF ctr inactive | hcDAF12 ag inactive | hgDAF12 ag 12.7 | LXRb DAF12 ctr inactive
Nc1cccc2c1C(=O)N(CCOc1ccc(F)cc1)C2=O	hgDAF12 agonist 16.8, hcDAF-12 act 10.5 | LXRb hcDAF ctr inactive | hcDAF12 ag 9.3 | hgDAF12 ag 17.6 | LXRb DAF12 ctr inactive
Nc1c(C(=O)Nc2ccccc2)nnn1-c1ccc2c(c1)OCCO2	hgDAF12 agonist 14.1, ssDAF-12 act 1.8, hcDAF-12 act 8.8 | LXRb hcDAF ctr inactive | hcDAF12 ag 8.1 | hgDAF12 ag 16.3 | LXRb DAF12 ctr inactive
Cc1ccccc1OCCCN1CCC(C(O)(c2ccccc2)c2ccccc2)CC1	none (no result: DAX1 inh-1)
CSc1ccccc1NC(=O)C1(C)CCN1C(=O)Cc1ccc(-c2ccccc2)cc1 (configuration not stated)	none (no result: DAX1 inh-1)
Oc1ccc(F)cc1-c1cc(-c2ccc3c(c2)OCCO3)n[nH]1	hgDAF12 agonist 14.8, ssDAF-12 act 1.3, hcDAF-12 act 8.1, DAX1 inh-1 4.4 | LXRb hcDAF ctr inactive | hcDAF12 ag inactive | hgDAF12 ag 20.4 | LXRb DAF12 ctr inactive
Cc1ccc(Cc2cnc(NC(=O)c3cccs3)s2)cc1	hgDAF12 agonist 14.8, ssDAF-12 act 1.5, hcDAF-12 act 10.1, DAX1 inh-2 3.8 | LXRb hcDAF ctr inactive | hcDAF12 ag 7.3 | hgDAF12 ag 18.0 | LXRb DAF12 ctr inactive
C[C@H]1CN([C@@H](C)CO)C(=O)CCCn2nncc2CO[C@H]1CN(C)C(=O)Nc1cccc2ccccc12	none (no result: DAX1 inh-1)
Cc1cccc(/C(N)=N/OC(=O)c2ccco2)c1	hgDAF12 agonist 18, ssDAF-12 act 1.4, hcDAF-12 act 6.6, DAX1 inh-2 3.7 | LXRb hcDAF ctr inactive | hcDAF12 ag inactive | hgDAF12 ag 19 | LXRb DAF12 ctr inactive
Cc1ccc2cc(CCNC(=O)c3cccs3)c(=O)[nH]c2c1	none
CCOC(=O)C(Cc1ccccc1)NC(=O)CCc1c(C)nc2nc(C)nn2c1C (configuration not stated)	none
C[C@@H]1CN([C@@H](C)CO)C(=O)c2cc(NC(=O)c3ccccc3)ccc2O[C@@H](C)CCCCO[C@@H]1CN(C)S(=O)(=O)c1ccc(F)cc1	none
O=[N+]([O-])c1ccc(/C=C/c2ccc3ccccc3n2)cc1	hgDAF12 agonist 23.7, ssDAF-12 act 1.0, hcDAF-12 act 10.6, DAX1 inh-2 3.8 | LXRb hcDAF ctr inactive | hcDAF12 ag 9.7 | hgDAF12 ag 13.4 | LXRb DAF12 ctr inactive
Cc1csc2c(=O)sc(NC(=O)c3ccc(F)cc3Cl)nc12	none
CC(=O)Nc1ccc(-c2cn3cc(C)ccc3n2)cc1	hgDAF12 agonist 18.5, hcDAF-12 act 10.6, DAX1 inh-2 3.6 | LXRb hcDAF ctr inactive | hcDAF12 ag 7.4 | hgDAF12 ag 11.4 | LXRb DAF12 ctr inactive
Cc1ccc2oc(-c3cccc(NC(=S)NC(=O)c4cccs4)c3)nc2c1	none
CC(=NNc1ccc2ccccc2n1)c1ccccn1	none (no result: DAX1 inh-1)
Nc1c(-c2cccs2)cnc2c(-c3ccc(F)cc3)cnn12	hgDAF12 agonist 15.8, ssDAF-12 act 1.0, hcDAF-12 act 9.0 | LXRb hcDAF ctr inactive | hcDAF12 ag 6.6 | hgDAF12 ag 24.7 | LXRb DAF12 ctr inactive
O=C(CCCc1ccccc1)NC12CC3CC(CC(C3)C1)C2	hgDAF12 agonist 17.3, ssDAF-12 act 1.2, hcDAF-12 act 8.4 | LXRb hcDAF ctr inactive | hcDAF12 ag 6.9 | hgDAF12 ag 15.5 | LXRb DAF12 ctr inactive
O=C(Nc1nc2ccccc2n1CCN1CCCC1)c1ccc(Cl)cc1	hgDAF12 agonist 17.9, hcDAF-12 act 7.3 | LXRb hcDAF ctr inactive | hcDAF12 ag 9.5 | hgDAF12 ag 16.2 | LXRb DAF12 ctr inactive
